KCNQ2 inh: rat KCNQ2 potassium channel inhibitors, primary screen, cell-based, CHO-K1, FluxOR thallium flux, B-score; Potassium voltage-gated channel subfamily KQT member 2 (Rattus norvegicus), O88943; 20 min; active compounds read low; B-score at 10 µM; actives 1.1% (n = 310,000); AID 2156, 2009;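 active = fluorescence ratio B-score at most minus 3 library SDs, with starting brightness B-score within 2 library SDs, cut at about -5.5 in these data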
KCNQ2 enhance: potentiators of rat KCNQ2 potassium channel; Potassium voltage-gated channel subfamily KQT member 2 (Rattus norvegicus), O88943; CHO-K1 KCNQ2, FluxOR thallium flux fluorescence; active compounds read high; B-score at 10 µM; actives 0.54% (n = 310,000); AID 2239, 2010;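 active = fluorescence ratio B-score at least 3 SD of library B-scores, with initial fluorescence B-score within 3 of them, cut at about 5.3 in these data; same plate scores as AID 2156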;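 also: B-score of peak minus minimum over baseline fluorescence ratio after K+ and Tl+ stimulus; positive B-score means potentiation of KCNQ2 with more thallium influx and brighter signal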
Numbers stand for hits; . = inactive; / = no result shown. Hits are enriched below; roughly 1.6% of the tested compounds scored in any of these assays.

SMILES	KCNQ2 inh	KCNQ2 enhance
CCOC(=O)C1=NN(c2cccc(Cl)c2)C2=NC(C)=C(C(=O)OC)C(c3cccs3)N12 (configuration not stated)	-5.7	.
COC(=O)[C@H](Cc1ccccc1)NC(=O)N1CCN(c2ccc(F)cc2)CC1	.	/
Cc1cccc(/C=C/c2onc(C)c2S(=O)(=O)N2CCC(C(=O)N3CCCCCC3)CC2)c1	-6	.
CCCCn1c(SCC(N)=O)nc2c(sc3ccccc32)c1=O	.	.
COc1ccc(CCN2C(=O)N[C@@H](C(C)C)C2=O)cc1	.	.
CC(C)(C)C1CCC(=O)N(CCSc2ccccc2)CC1 (configuration not stated)	.	/
Oc1ccc(Br)cc1-c1ccn[nH]1	.	12
CCN(Cc1cc(=O)n2ccsc2n1)c1cccc2ccccc12	.	/
O=C(NC(=S)N1CCCCCC1)c1ccccc1Cl	.	.
Cc1ccc(C)c(NS(=O)(=O)c2c(C)ccc3nsnc23)c1	.	/
COc1cccc(C(=O)OCCNC(=O)c2cccnc2)c1	.	/
Cc1ccc(NS(=O)(=O)c2c(C(=O)N3CCCC3)c(C)n(C)c2C)cc1	.	.
COc1cccc(/C=N/NC(=O)CSc2ccccc2C)c1OC	.	/
O=C(NC(Cc1ccccc1)C(=O)N1CCCCCC1)c1ccccc1 (configuration not stated)	.	/
O=C(C1=C[C@@H](C2CCCCC2)C[C@@H](OCCCCO)O1)N1CCN(Cc2ccccc2)CC1	-5.7	.
COc1ccc(C(C(=O)Nc2ccc(C(C)C)cc2)N(C)C(=O)c2ccc(=O)[nH]c2)cc1 (configuration not stated)	.	.
Cc1cc(C)c(C)c(S(=O)(=O)NC(C(=O)O)C(C)C)c1C (configuration not stated)	.	.
COc1ccc(/C=N/Nc2nc(N3CCCC3)nc(N3CCCC3)n2)cc1O	-6.3	.
CC(/C=C1\SC(=S)N(NS(=O)(=O)c2ccc(C)cc2)C1=O)=C\c1ccccc1	.	21
C/C(=N\NC(=O)CNc1cccc(C(F)(F)F)c1)c1ccc(Br)cc1	.	/
O=C(c1cnc(N2CCN(c3ccccn3)CC2)c2ccccc12)N1CCN(c2cccc(Cl)c2)CC1	-7.93	.
Cc1ccc(S(=O)(=O)N(CC(=O)N2CCC(C)CC2)c2cccc(C)c2)cc1	-6.15	.
O=C(/C=C/c1cn(-c2ccccc2)nc1-c1cccc(Cl)c1)N1CCN(c2ccccn2)CC1	-5.68	.
Cc1c(C(=O)N2CCCCCC2)c(S(=O)(=O)Nc2cccc(F)c2)c(C)n1C	.	/
CCC(C)c1ccc(NC(=O)COc2c(F)c(F)c(C(F)(F)F)c(F)c2F)cc1 (configuration not stated)	.	6.1
SMILES	KCNQ2 inh	KCNQ2 enhance
Cc1ccc(SC(=O)c2c([N+](=O)[O-])c(C)nn2C)cc1	-5.9	.
Cc1cc(C)cc(N(C(=O)c2csnn2)C(C(=O)NC2CCCC2)c2cccnc2)c1 (configuration not stated)	.	.
CC(=O)c1ccc(NC(=O)C(=O)c2cn(CC(=O)N3CCCCC3)c3ccccc23)cc1	.	.
CCCCn1c(N)c(C(=S)NC(=O)CC(C)(C)C)c(=O)n(C)c1=O	.	6.9
O=C(N/N=C/c1ccc(-c2ccc(Cl)c(C(=O)O)c2)o1)c1cc2c(ccc3ccccc32)o1	.	5.37
CCc1ccccc1-n1ncc(C(=O)Nc2ccccc2OC)c1C	.	/
Cc1cccn2c(=O)c3cc(S(=O)(=O)c4ccccc4)c(=N)n(CC4CCCO4)c3nc12 (configuration not stated)	.	.
CCCCN(C(=O)c1ccc(S(=O)(=O)N(CC)CC)cc1)c1c(N)n(CCC)c(=O)[nH]c1=O	.	.
O=C(c1cc2c(s1)-c1ccccc1OC2)N1CCc2ccccc2C1	-5.57	.
COc1cccc(OCc2cc(C(=O)NCC3CCCCC3)no2)c1	.	/
CCCCCC1CCC(C(=O)NCCN2CCOCC2)CC1 (configuration not stated)	.	.
O=c1ccc2cc3c([nH]c4ccc(Br)cc43)oc-2c1O	.	9.7
O=C(OCn1ncc(Br)c(Br)c1=O)c1ccc(F)cc1	-5.6	.
C=CCC1(C#N)C(SC)=NC2=C(C(=O)CC(C)(C)C2)C1c1ccc(Br)cc1 (configuration not stated)	-6.57	.
COc1ccc(N(C(=O)CNC(=O)c2cccs2)C(C(=O)NC2CCCC2)c2cccnc2)cc1 (configuration not stated)	.	/
C=CCn1ccc(=NC=C(C#N)C#N)c2ccccc21	.	/
S=C(Nc1cccnc1)N1CCN(c2ccccc2Cl)CC1	.	.
Cc1c(Cl)cccc1NC(=S)N1CCC(C(N)=O)(N2CCCCC2)CC1	.	/
Cc1ccccc1OCc1occc1C(=O)Nc1cccc(-n2cnnn2)c1	.	.
C=CCn1c(=O)c(C(=O)Nc2ccccc2S(N)(=O)=O)c(O)c2ccccc21	.	5.72
O=C(NCCC1=CCCCC1)C1CCN(S(=O)(=O)c2ccccc2C(F)(F)F)CC1	.	/
Cc1ccc(S(=O)(=O)NCc2ccc3[nH]c(C)cc3c2)cc1	.	/
CC1(C(=O)N2CCC(CC3CC(c4cccc(Br)c4)=NO3)(C(=O)NCC3CCCCC3)CC2)CC1 (configuration not stated)	.	.
Cc1cc(C)c2sc(N(CCCN(C)C)C(=O)c3ccc(S(=O)(=O)N4CCc5ccccc5C4)cc3)nc2c1	.	/
COc1ccc(C(=O)Nc2cc3c(cc2OC)CCCC3)cc1Br	.	/
SMILES	KCNQ2 inh	KCNQ2 enhance
CC(C)c1ccc(S(=O)(=O)NCc2ccc3c(c2)OCO3)cc1	.	/
O=C(Nc1ccccc1F)C1CCCN(S(=O)(=O)c2ccccc2)C1 (configuration not stated)	.	/
O=C(/C=C/c1ccc2c(c1)OCO2)NCCSCc1ccc(Cl)cc1Cl	-7.8	.
Cc1c(C(=O)N(C)Cc2ccccc2)oc2c(Cl)cccc12	.	/
CC(C)c1ccc(C(=O)NCCCN2CCOCC2)cc1	.	/
C[C@@H]1CC=C[C@H]2[C@H]1C(=O)N(Cc1ccccc1)[C@H]2c1ccc2ccccc2c1Br	-7.54	.
O=C(CN1CCN(C(=O)N2CCOCC2)CC1)Nc1cc(Cl)ccc1Cl	.	/
CSCC(=O)N1CCCC(N2CCN(c3cccc(C(F)(F)F)c3)CC2)C1 (configuration not stated)	-6.77	.
CCOC(=O)c1cc(C)n(S(=O)(=O)c2ccc(C)cc2)c1C	-6.6	.
CN1/C(=C\C(=O)Nc2ccc(Br)cc2)C(C)(C)c2ccccc21	.	/
CCOc1ccccc1NC(=O)C1(S(=O)(=O)c2ccc(Cl)cc2)CC1	.	/
CC1(C)CC2CC(C)(CN2C(=O)NC(=O)c2ccccc2)C1 (configuration not stated)	.	/
Cc1ccc(-c2csc3nc[nH]c(=S)c23)cc1C	.	10
